Data reported in PubChem BioAssay (EPA / NIEHS).
Calls of active or inactive are those of the source. How the source made its calls: active means hit-call score of the fitted dose curve at least 0.9, where 1 is the maximum; inactive means score below 0.9.

Tests used:
Details in all cases: mRNA level, 48 h; actives raise or lower the signal
[1] = read-out: Apoptosis regulator Bcl-2 (Homo sapiens) (UniProt P10415); assay: LTEA_HepaRG_BCL2: Life Technologies and Expression Analysis (LTEA) Assay for Bcl-2 gene using HepaRG (AID 2283475)
Summary of the method: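 Differentiated human HepaRG cells in serum-free induction medium exposed 48 h, in duplicate, to 8-point half-log series from 100 uM in 0.5% DMSO. BCL2 mRNA by qRT-PCR (TaqMan/Fluidigm), normalized to ACTB, GAPDH, POLR2A; bidirectional fit against DMSO.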

Caspase-3 (Homo sapiens) = Caspase-3 (Homo sapiens) (UniProt P42574); assay: LTEA_HepaRG_CASP3: Life Technologies and Expression Analysis (LTEA) Assay for cysteine-aspartic acid protease (CASP3) using HepaRG (AID 2283477)
Summary of the method: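 HepaRG, 48 h exposure, 8 conc. (top 100 uM, half-log steps, duplicate), 0.5% DMSO vehicle; qRT-PCR of CASP3 transcript, housekeeping-normalised (ACTB/GAPDH/POLR2A); bidirectional curve fit vs DMSO baseline.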

[2] = read-out: Cytochrome P450 (CYP24A1), CYP24A1 (gene 1591); assay: LTEA_HepaRG_CYP24A1: Life Technologies and Expression Analysis (LTEA) Assay for Cytochrome P450 (CYP24A1) using HepaRG (AID 2283478)
Summary of the method: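 qRT-PCR read-out: CYP24A1 transcript levels normalized to three housekeeping genes, bidirectional curve fits against 0.5% DMSO baseline. Human HepaRG cells treated 48 h with chemicals at eight concentrations from 100 uM in half-log steps.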

[3] = read-out: Cytochrome P450 (CYP1A2), CYP1A2 (gene 1544); assay: LTEA_HepaRG_CYP1A2: Life Technologies and Expression Analysis (LTEA) Assay for Cytochrome P450 (CYP1A2) using HepaRG (AID 2283479)
Summary of the method: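 HepaRG, 48 h exposure, top 100 uM, half-log 8-pt, 0.5% DMSO vehicle, duplicates. Readout: TaqMan qRT-PCR of CYP1A2 mRNA, housekeeping-normalized (ACTB/GAPDH/POLR2A). Gain/loss fit relative to DMSO baseline.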

[4] = read-out: cysteine-aspartic acid protease (CASP8), CASP8 (gene 841); assay: LTEA_HepaRG_CASP8: Life Technologies and Expression Analysis (LTEA) Assay for cysteine-aspartic acid protease (CASP8) using HepaRG (AID 2283480)
Summary of the method: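 HepaRG, 48 h exposure, duplicate wells; 8 conc, half-log from 100 uM, 0.5% DMSO. Serum-free induction medium. CASP8 mRNA by TaqMan qRT-PCR, norm. ACTB/GAPDH/POLR2A; gain/loss fitted vs DMSO.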

[5] = read-out: Cytochrome P450 (CYP2B6), CYP2B6 (gene 1555); assay: LTEA_HepaRG_CYP2B6: Life Technologies and Expression Analysis (LTEA) Assay for Cytochrome P450 (CYP2B6) using HepaRG (AID 2283481)
Summary of the method: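 Read-out is CYP2B6 mRNA by TaqMan qRT-PCR, normalized to three housekeeping genes and fitted bidirectionally against 0.5% DMSO baseline. Human HepaRG cells received test chemicals for 48 h, top concentration 100 uM, half-log dilutions.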

CYP2C8 (gene 1558) = assay: LTEA_HepaRG_CYP2C8: Life Technologies and Expression Analysis (LTEA) Assay for CYP2C8 using HepaRG (AID 2283483)
Summary of the method: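 CYP2C8 mRNA induction or loss, by qRT-PCR normalized to ACTB/GAPDH/POLR2A, is read in HepaRG cells after 48 h treatment. Concentrations run from 100 uM down in half-log dilutions, with 0.5% DMSO as vehicle and baseline.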

CYP2C9 (gene 1559) = assay: LTEA_HepaRG_CYP2C9: Life Technologies and Expression Analysis (LTEA) Assay for CYP2C9 using HepaRG (AID 2283484)
Summary of the method: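 Cells plated 48 h, switched to serum-free induction medium, then treated in duplicate for 48 h at eight concentrations (max 100 uM, 0.5% DMSO). RNA then analysed by qRT-PCR for CYP2C9; curves fitted in both directions relative to DMSO.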

[6] = read-out: Bcl-2 (BID) gene, BID (gene 637); assay: LTEA_HepaRG_BID: Life Technologies and Expression Analysis (LTEA) Assay for Bcl-2 (BID) gene using HepaRG (AID 2283476)
Summary of the method: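 Gene expression by qRT-PCR in HepaRG cells after 48 h exposure, duplicate wells, eight half-log concentrations topping at 100 uM in 0.5% DMSO. Normalized to ACTB, GAPDH, POLR2A; bidirectional fitting relative to DMSO.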

[7] = read-out: Cytochrome P450 2C19 (Homo sapiens) (UniProt P33261); assay: LTEA_HepaRG_CYP2C19: Life Technologies and Expression Analysis (LTEA) Assay for CYP2C19 using HepaRG (AID 2283482)
Summary of the method: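 HepaRG, 48 h chemical exposure, 8-pt half-log series from 100 uM in 0.5% DMSO, duplicates. Readout: CYP2C19 mRNA by TaqMan qRT-PCR, housekeeping-normalized. Bidirectional fit vs DMSO baseline; phenobarbital 1mM as induction control.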

Measured: AC50

Caspase-3 (Homo sapiens), sequence (P42574 whole entry, looked up): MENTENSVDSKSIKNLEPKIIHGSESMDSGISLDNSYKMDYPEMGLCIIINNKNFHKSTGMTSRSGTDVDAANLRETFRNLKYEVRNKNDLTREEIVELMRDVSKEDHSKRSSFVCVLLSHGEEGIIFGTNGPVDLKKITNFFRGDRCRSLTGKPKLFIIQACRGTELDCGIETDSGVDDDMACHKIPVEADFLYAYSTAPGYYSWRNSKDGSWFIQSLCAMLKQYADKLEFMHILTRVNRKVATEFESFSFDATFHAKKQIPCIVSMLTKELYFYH
Apoptosis regulator Bcl-2 (Homo sapiens), sequence (P10415 whole entry, looked up): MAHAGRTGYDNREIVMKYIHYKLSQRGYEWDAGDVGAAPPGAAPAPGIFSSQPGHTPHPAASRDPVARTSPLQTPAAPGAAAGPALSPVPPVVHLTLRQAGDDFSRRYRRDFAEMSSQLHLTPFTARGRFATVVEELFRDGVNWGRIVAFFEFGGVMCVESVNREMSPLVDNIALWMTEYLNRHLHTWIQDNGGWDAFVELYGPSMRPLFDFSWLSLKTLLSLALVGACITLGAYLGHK
Cytochrome P450 2C19 (Homo sapiens), sequence (P33261 whole entry, looked up): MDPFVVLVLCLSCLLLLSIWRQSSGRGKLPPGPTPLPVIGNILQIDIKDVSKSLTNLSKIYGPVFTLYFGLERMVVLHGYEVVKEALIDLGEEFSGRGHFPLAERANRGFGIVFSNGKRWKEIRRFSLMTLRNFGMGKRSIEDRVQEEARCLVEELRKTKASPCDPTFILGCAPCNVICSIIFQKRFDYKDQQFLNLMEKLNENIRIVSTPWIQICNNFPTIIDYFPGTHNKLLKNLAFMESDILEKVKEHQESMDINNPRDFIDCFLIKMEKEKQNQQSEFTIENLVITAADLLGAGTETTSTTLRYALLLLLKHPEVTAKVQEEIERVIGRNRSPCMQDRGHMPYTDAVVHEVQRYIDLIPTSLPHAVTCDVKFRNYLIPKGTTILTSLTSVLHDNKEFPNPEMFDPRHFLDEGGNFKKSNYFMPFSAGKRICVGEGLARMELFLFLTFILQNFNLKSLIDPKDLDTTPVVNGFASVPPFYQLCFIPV

CC(C)(O)c1coc(S(=O)(=O)NC(=O)Nc2c3c(cc4c2CCC4)CCC3)c1
active: [3] 50 µM | [5] 2.62 µM
inactive: [1] | Caspase-3 (Homo sapiens) | [2] | [4] | CYP2C8 (gene 1558) | CYP2C9 (gene 1559)

CCC(C)(C)C(=O)O[C@H]1C[C@@H](C)C=C2C=C[C@H](C)[C@H](CC[C@@H]3C[C@@H](O)CC(=O)O3)[C@H]21
inactive: [1] | [6] | Caspase-3 (Homo sapiens) | [4]

O=C1CCCCCN1
inactive: [1] | [6] | Caspase-3 (Homo sapiens) | [2] | [3] | [4] | [5] | [7] | CYP2C8 (gene 1558) | CYP2C9 (gene 1559)

O=c1n(CC2CO2)c(=O)n(CC2CO2)c(=O)n1CC1CO1 (configuration not stated)
inactive: [1] | [6] | Caspase-3 (Homo sapiens) | [2] | [3] | [4] | [5] | [7] | CYP2C8 (gene 1558) | CYP2C9 (gene 1559)
